Source: PubChem BioAssay (EPA / NIEHS)
Where “and” joins values, the source holds several entries; their conditions need not be identical. Equal entries are not always repeated. A structure can be active in one record and inactive in another. Calls of active or inactive are those of the source. How the source made its calls: active means hit-call score of the fitted dose curve at least 0.9, where 1 is the maximum; inactive means score below 0.9.

How the values were obtained:
[1] = read-out: Vascular endothelial growth factor receptor 2 (Homo sapiens) (UniProt P35968); assay: BSK_4H_VEGFRII: BioMAP Diversity Plus: 4H Assay for Vascular endothelial growth factor receptor 2 (VEGFR2) Biomarker Activity (AID 2283031); conditions: primary human endothelial cells (HUVEC); actives raise or lower the signal;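 on AC50: cell-surface VEGFR2 protein level quantified by ELISA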
Summary of the method: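 Primary human umbilical vein endothelial cells in the BioMAP 4H system were dosed with test chemical, and 24 h later VEGFRII was measured by ELISA. Activity was fitted bidirectionally against DMSO as negative control and baseline.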

[2] = read-out: Human Leukocyte Antigen - DR isotype (HLADR), HLA-DRA (gene 3122); assay: BSK_BE3C_HLADR: BioMAP Diversity Plus: BE3C Assay for Human Leukocyte Antigen - DR isotype (HLADR) Biomarker Activity (AID 2283032); conditions: primary human bronchial epithelial cells; actives raise or lower the signal
Summary of the method: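 Human primary bronchial epithelial cells in the BE3C system were exposed to chemicals for 24 h, after which HLA-DR levels were quantified by ELISA. Activity was fitted bidirectionally, gain or loss of signal, against DMSO as negative control and baseline.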

[3] = read-out: Vascular cell adhesion molecule 1 (VCAM1), VCAM1 (gene 7412); assay: BSK_4H_VCAM1: BioMAP Diversity Plus: 4H Assay for Vascular cell adhesion molecule 1 (VCAM1) Biomarker Activity (AID 2283033); conditions: primary human endothelial cells (HUVEC); actives raise or lower the signal
Summary of the method: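 Primary human umbilical vein endothelial cells were exposed to chemicals for 24 h, after which VCAM-1 was quantified by ELISA. Responses were fitted bidirectionally against DMSO as negative control and activity baseline.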

[4] = read-out: Interferon-gamma inducible Protein 10 (IP10), CXCL10 (gene 3627); assay: BSK_BE3C_IP10: BioMAP Diversity Plus: BE3C Assay for Interferon-gamma inducible Protein 10 (IP10) Biomarker Activity (AID 2283034); conditions: primary human bronchial epithelial cells; actives raise or lower the signal
Summary of the method: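 Human primary bronchial epithelial cells were exposed to chemicals for 24 hours, after which IP-10 levels were measured by ELISA. Data were fitted bidirectionally against DMSO, which served as the negative control and activity baseline.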

[5] = read-out: Transforming growth factor beta 1 (TGFb1), TGFB1 (gene 7040); assay: BSK_BE3C_TGFb1: BioMAP Diversity Plus: BE3C Assay for Transforming growth factor beta 1 (TGFb1) Biomarker Activity (AID 2283036); conditions: primary human bronchial epithelial cells; actives raise or lower the signal
Summary of the method: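 Human primary bronchial epithelial cells (BE3C system) were dosed with chemical and TGF-b1 levels measured by ELISA at 24 h. Activity was fitted bidirectionally relative to DMSO negative control as baseline.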

[6] = read-out: Plasminogen activator inhibitor-1 (PAI1), SERPINE1 (gene 5054); assay: BSK_BE3C_PAI1: BioMAP Diversity Plus: BE3C Assay for Plasminogen activator inhibitor-1 (PAI1) Biomarker Activity (AID 2283037); conditions: primary human bronchial epithelial cells; actives raise or lower the signal
Summary of the method: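 Human primary bronchial epithelial cells were exposed to chemical for 24 h, then PAI-1 was quantified by ELISA. Activity was fitted bidirectionally relative to the DMSO negative control baseline.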

[7] = read-out: urokinase plasminogen activator (uPA), PLAU (gene 5328); assay: BSK_BE3C_uPA: BioMAP Diversity Plus: BE3C Assay for urokinase plasminogen activator (uPA) Biomarker Activity (AID 2283038); conditions: primary human bronchial epithelial cells; actives raise or lower the signal
Summary of the method: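 Human primary bronchial epithelial cells were exposed to chemical for 24 h, then uPA levels were measured by ELISA. Responses were fitted bidirectionally against DMSO as negative control and baseline. Parallel SRB staining of total protein gauged overt cytotoxicity.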

[8] = read-out: Urokinase-type plasminogen activator receptor (uPAR), PLAUR (gene 5329); assay: BSK_BE3C_uPAR: BioMAP Diversity Plus: BE3C Assay for Urokinase-type plasminogen activator receptor (uPAR) Biomarker Activity (AID 2283039); conditions: primary human bronchial epithelial cells; actives raise or lower the signal
Summary of the method: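 Primary human bronchial epithelial cells were dosed with chemical and harvested 24 h later; uPAR was quantified by ELISA. Activity was fitted bidirectionally against DMSO as negative control and baseline.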

[9] = read-out: Interleukin-6 (IL6), IL6 (gene 3569); assay: BSK_CASM3C_IL6: BioMAP Diversity Plus: CASM3C Assay for Interleukin-6 (IL6) Biomarker Activity for (AID 2283040); conditions: primary human coronary artery smooth muscle cells; actives raise or lower the signal
[10] = read-out: Monokine induced gamma interferon (MIG), CXCL9 (gene 4283); assay: BSK_BE3C_MIG: BioMAP Diversity Plus: BE3C Assay for Monokine induced gamma interferon (MIG) Biomarker Activity (AID 2283035); conditions: primary human bronchial epithelial cells; actives raise or lower the signal
Summary of the method: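 Primary human bronchial epithelial cells treated for 24 h; MIG levels measured by ELISA, fitted bidirectionally versus DMSO. Parallel SRB total-protein staining assessed cytotoxicity.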

Measured: AC50

O=[N+]([O-])c1c(Cl)c(Cl)c(Cl)c(Cl)c1Cl
active: [3] 19.3 µM
inactive: [1] | [2] | [4] | [5] | [6] | [7] | [8] | [9]

CCC(C)(C)C(=O)OC1=C(c2ccc(Cl)cc2Cl)C(=O)OC12CCCCC2
active: [2] 23.5 µM | [3] 36.6 µM | [10] 34.2 µM | [5] 35.7 µM | [6] 20 µM | [7] 31.1 µM | [8] 36.4 µM
inactive: [1] | [9]

CNC(=O)/C=C(\C)OP(=O)(OC)OC
inactive: [1] | [2] | [3] | [4] | [5] | [6] | [7] | [8] | [9]

CC1(C)C(C=C(Cl)Cl)C1C(=O)OC(C#N)c1ccc(F)c(Oc2ccccc2)c1 (stereo unspecified)
inactive: [1] | [2] | [3] | [4] | [5] | [6] | [7] | [8] | [9]

CCS(=O)(=O)c1cccnc1S(=O)(=O)NC(=O)Nc1nc(OC)cc(OC)n1
inactive: [1] | [2] | [3] | [10] | [5] | [6] | [7] | [8] | [9]

CNC(=O)Oc1cccc(N=CN(C)C)c1
inactive: [1] | [3] | [4] | [5] | [6] | [7] | [8] | [9]
active: [2] 26.6 µM

COP(=S)(OC)Oc1ccc(SC)c(C)c1
active: [8] 0.148 µM
inactive: [1] | [2] | [3] | [10] | [5] | [6] | [7] | [9]

Oc1cc(Cl)ccc1Oc1ccc(Cl)cc1Cl
inactive: [1]
active: [1] 6.66 µM and 9.59 µM | [2] 30.3 µM [middle of 4 runs] | [3] 23.8 µM [middle of 4 runs] | [10] 36 µM [middle of 4 runs] | [5] 27.5 µM [middle of 4 runs] | [6] 30.1 µM [middle of 4 runs] | [7] 31.2 µM [middle of 4 runs] | [8] 30.5 µM [middle of 4 runs]

Clc1ccccc1-c1nnc(-c2ccccc2Cl)nn1
active: [5] 32.5 µM
inactive: [1] | [2] | [3] | [10] | [6] | [7] | [8] | [9]

CC(C)(C)C(O)/C(=C\c1ccc(Cl)cc1Cl)n1cncn1 (stereo unspecified)
inactive: [5] | [9]
active: [1] 27.4 µM | [2] 27.5 µM | [3] 27.7 µM | [4] 31.1 µM | [10] 35.1 µM | [6] 27.6 µM | [7] 30.3 µM | [8] 20 µM

COc1nn(CSP(=S)(OC)OC)c(=O)s1
inactive: [1] | [2] | [3] | [4] | [5] | [6] | [7] | [8] | [9]

CCOc1nc(NC)nc(NC(=O)NS(=O)(=O)c2ccccc2C(=O)OC)n1
inactive: [1] | [2] | [3] | [4] | [5] | [6] | [7] | [8] | [9]

O=C1c2ccccc2C(=O)N1SC(Cl)(Cl)Cl
active: [2] 30.6 µM | [4] 35 µM | [5] 31.6 µM | [6] 20 µM | [7] 28.7 µM | [8] 34.7 µM | [9] 30.3 µM
inactive: [1] | [3]

CC1(c2ccc(Oc3ccccc3)cc2)OC(=O)N(Nc2ccccc2)C1=O (stereo unspecified)
active: [1] 20 µM | [3] 15.3 µM | [4] 15 µM
inactive: [2] | [5] | [6] | [7] | [8] | [9]

O=C(Nc1ccccc1)Nc1cnns1
inactive: [1] | [2] | [3] | [10] | [5] | [6] | [7] | [8] | [9]

COP(=O)(OC)OC=C(Cl)Cl
active: [6] 20 µM | [8] 6.12 µM
inactive: [1] | [2] | [3] | [4] | [10] | [5] | [7] | [9]

C[C@H]1[C@H](c2ccc(Cl)cc2)SC(=O)N1C(=O)NC1CCCCC1
inactive: [1] | [4] | [5] | [7] | [8]
active: [2] 12.6 µM | [3] 7.61 µM | [6] 10.6 µM | [9] 7.98 µM

O=S(=O)(O)C(F)(F)C(F)(F)C(F)(F)C(F)(F)C(F)(F)C(F)(F)C(F)(F)C(F)(F)F
active: [2] 23.1 µM [middle of 8 runs] | [5] 28.6 µM and 12.1 µM and 19.2 µM | [7] 32 µM [middle of 4 runs] | [8] 33.2 µM and 32.7 µM and 6.81 µM
inactive: [1] | [3] | [5] | [6] | [7] | [8] | [9]

Oc1ccc(Cl)cc1Cc1ccccc1
active: [1] 23.8 µM | [2] 34.7 µM [middle of 7 runs] | [3] 31 µM [middle of 6 runs] | [5] 33.9 µM [middle of 7 runs] | [6] 34.4 µM [middle of 7 runs] | [7] 36.3 µM [middle of 7 runs] | [8] 32.1 µM [middle of 7 runs] | [9] 30.5 µM [middle of 4 runs]
inactive: [1] | [9]

COP(=S)(OC)Oc1ccc([N+](=O)[O-])cc1
active: [3] 20.1 µM | [5] 9.07 µM
inactive: [1] | [2] | [4] | [6] | [7] | [8] | [9]

C#CCN1C(=O)COc2cc(F)c(N3C(=O)C4=C(CCCC4)C3=O)cc21
inactive: [1] | [3] | [5] | [6] | [7] | [8] | [9]
active: [2] 3.97 µM

O=[N+]([O-])/N=C1\NCCN1Cc1ccc(Cl)nc1
inactive: [1] | [2] | [3] | [4] | [10] | [5] | [6] | [7] | [8] | [9]

CC(C)(C)C(O)C(Oc1ccc(Cl)cc1)n1cncn1 (stereo unspecified)
active: [2] 24.2 µM
inactive: [1] | [2] | [3] | [5] | [6] | [7] | [8] | [9]

CCCN(CCC)c1c([N+](=O)[O-])cc(C(F)(F)F)cc1[N+](=O)[O-]
inactive: [1] | [2] | [10] | [5] | [6] | [7] | [8] | [9]
active: [3] 28.2 µM | [4] 25.1 µM

CNC(=O)Oc1ccccc1OC(C)C
inactive: [1] | [2] | [3] | [10] | [5] | [6] | [7] | [8] | [9]
